Assay [1] is described as follows: qHTS assay for small molecules that induce genotoxicity in human embryonic kidney cells expressing luciferase-tagged ATAD5 (AID 651632). Further: nearly all actives have a fitted effect of over 15% in size. A digest of the protocol:
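Quantitative HTS in HEK293T expressing luciferase-tagged ATAD5, whose levels rise upon DNA damage. Exposure ran 16 hr at 37C and 5% CO2, with luminescence read 30 min after Amplite addition at room temperature.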
For orientation: qHTS replaces the single test concentration by a dilution series.

Assay [2] can be described thus: qHTS assay for small molecule agonists of the p53 signaling pathway - cell viability (AID 651633; calls by dose curve; further: series mostly up to about 83 µM; nearly all actives have a fitted effect of over 30% in size). A digest of the protocol: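 p53RE-bla cells, seeded at 4,000 per well and rested 5 h at 37 C/5% CO2, received compounds in DMSO for 16 h at 37 C. CellTiter-Glo was then added, and luminescence was read after 30 min at room temperature to gauge cytotoxicity.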
Assay [3] is described as follows: qHTS assay for small molecules that induce genotoxicity in human embryonic kidney cells expressing luciferase-tagged ATAD5 - cell viability (AID 651634; calls by dose curve; further: nearly all actives have a fitted effect of over 25% in size). In short, it runs like this:
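After 15.5 hr incubation with compound at 37C, 5% CO2, HEK293T ATAD5-luciferase cells received CellTiter-Fluor reagent; fluorescence intensity was quantified following 30 min at 37C.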

Assay [4] can be described thus: qHTS assay for small molecule disruptors of the mitochondrial membrane potential - cell viability (AID 720634; calls by dose curve;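 further: human HepG2 liver cancer cells; series mostly up to about 83 µM; nearly all actives have a fitted effect of over 20% in size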). A digest of the protocol: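 ATP-based luminescent viability readout (CellTiter-Glo, 30 min, room temperature) in HepG2 cells multiplexed with the m-MPI membrane potential dye; compound exposure lasted 1 hr at 37 C.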
The nature of assay [5]: qHTS assay for small molecule disruptors of the mitochondrial membrane potential (AID 720635). Further: potency means the concentration at half of the fitted maximal effect. A digest of the protocol: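 HepG2 cells (2,000/well) attached overnight at 37C, then took compound for 1 hr at 37C, 5% CO2. Mito-MPS dye was added for 30 min; fluorescence was read at 490/535 nm (monomers) and 540/590 nm (aggregates).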
A short description of assay [6]: qHTS assay to test for compound auto fluorescence at 590 nm (red) in HepG2 cells (AID 720674). In short, it runs like this:
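Intrinsic compound fluorescence in the red window (Ex/Em 540/590 nm) is measured in attached HepG2 cells exposed for 1 hr, DMSO vehicle as baseline, benchmarked to Rose Bengal sodium.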

Assay [7] can be described thus: qHTS assay to test for compound auto fluorescence at 535 nm (green) in HepG2 cells (AID 720675).
Assay [8] is described as follows: qHTS assay to test for compound auto fluorescence at 460 nm (blue) in HEK293 cells (AID 720678). In short, it runs like this: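 HEK293 cells (2,000 per well, medium with 10% dialyzed FBS) attached for 4-5 hr at 37C, then received compound and stood overnight at 37C, 5% CO2. Blue fluorescence was read at Ex/Em 405/460 nm and expressed relative to triamterene.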
Assay [9] in a line: qHTS assay to test for compound auto fluorescence at 590 nm (red) in HEK293 cells (AID 720679). In short, it runs like this: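 HEK293 cells (2,000/well, medium with 10% dialyzed FBS) attached for 4-5 hr at 37C, received 23 nL compound and were incubated overnight at 37C, 5% CO2. Red fluorescence was then read at 540/590nm Ex/Em, referenced to Rose Bengal sodium.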
Assay [10] is described as follows: qHTS assay to test for compound auto fluorescence at 590 nm (red) in HEK293 cell free culture (AID 720683). In short, it runs like this:
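Tox21 10K library compounds were pinned into cell-free DMEM with 10% FBS and fluorescence was read at excitation 540 nm. Activity is expressed as Rose Bengal sodium equivalency.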

Assay [11] is described as follows: qHTS assay to test for compound auto fluorescence at 590 nm (red) in HepG2 cell free culture (AID 720684). A digest of the protocol: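 Readout: intrinsic compound fluorescence at 590 nm emission after 540 nm excitation, scaled to Rose Bengal sodium. Matrix was cell-free MEM with 10% FBS; DMSO vehicle wells served as control.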
A short description of assay [12]: qHTS assay to test for compound auto fluorescence at 460 nm (blue) in HepG2 cell free culture (AID 720685). In short, it runs like this:
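Cell-free plates of MEM plus 10% FBS received 23 nL compound or DMSO vehicle; blue-channel (405/460 nm) intensity scored against triamterene as reference fluorophore.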

Assay [13] in a line: qHTS assay to test for compound auto fluorescence at 535 nm (green) in HepG2 cell free culture (AID 720686).
A short description of assay [14]: qHTS assay to test for compound auto fluorescence at 460 nm (blue) in HepG2 cells (AID 720687). In short, it runs like this: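 Cells (2,000/well in MEM with 10% FBS) attached overnight at 37 C, then were exposed to compound or DMSO for 1 hr at 37 C, 5% CO2. Fluorescence read at Ex/Em 405/460 nm, expressed as triamterene-equivalent signal.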
Assay [15] can be described thus: qHTS assay to test for compound auto fluorescence at 535 nm (green) in HEK293 cells (AID 720680).
Assay [16] is described as follows: qHTS assay to test for compound auto fluorescence at 460 nm (blue) in HEK293 cell free culture (AID 720681). In short, it runs like this: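 Test compounds were pinned into cell-free culture medium (DMEM with 10% FBS) and fluorescence was read directly at Ex/Em 405/460 nm. Signals were expressed as fluorescence equivalents of triamterene, with DMSO vehicle as control.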

The nature of assay [17]: qHTS assay to test for compound auto fluorescence at 535 nm (green) in HEK293 cell free culture (AID 720682). In short, it runs like this:
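Compounds were pin-transferred into cell-free DMEM with 10% FBS, and green fluorescence was read at excitation 485 nm and emission 535 nm. Intensities were expressed as fluorescein-equivalent values.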

For assay [18], the target named is Glucocorticoid receptor (Homo sapiens) (UniProt P04150). Briefly: qHTS assay to identify small molecule agonists of the glucocorticoid receptor (GR) signaling pathway (AID 720691; active means well fitted activation curve with a large enough effect in the signal ratio in the repeat runs, not every such curve was filed as active; the % refers to the signal ratio). In short, it runs like this: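 Cells: GR-bla HeLa, endogenous GR with stably integrated GRE-beta-lactamase reporter. Treatment 18 h, 37 C, compounds delivered in DMSO. Detection via LiveBLAzer B/G FRET substrate, 2 h RT, fluorescence intensity.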
Chain of Glucocorticoid receptor (Homo sapiens) (P04150 whole entry, looked up): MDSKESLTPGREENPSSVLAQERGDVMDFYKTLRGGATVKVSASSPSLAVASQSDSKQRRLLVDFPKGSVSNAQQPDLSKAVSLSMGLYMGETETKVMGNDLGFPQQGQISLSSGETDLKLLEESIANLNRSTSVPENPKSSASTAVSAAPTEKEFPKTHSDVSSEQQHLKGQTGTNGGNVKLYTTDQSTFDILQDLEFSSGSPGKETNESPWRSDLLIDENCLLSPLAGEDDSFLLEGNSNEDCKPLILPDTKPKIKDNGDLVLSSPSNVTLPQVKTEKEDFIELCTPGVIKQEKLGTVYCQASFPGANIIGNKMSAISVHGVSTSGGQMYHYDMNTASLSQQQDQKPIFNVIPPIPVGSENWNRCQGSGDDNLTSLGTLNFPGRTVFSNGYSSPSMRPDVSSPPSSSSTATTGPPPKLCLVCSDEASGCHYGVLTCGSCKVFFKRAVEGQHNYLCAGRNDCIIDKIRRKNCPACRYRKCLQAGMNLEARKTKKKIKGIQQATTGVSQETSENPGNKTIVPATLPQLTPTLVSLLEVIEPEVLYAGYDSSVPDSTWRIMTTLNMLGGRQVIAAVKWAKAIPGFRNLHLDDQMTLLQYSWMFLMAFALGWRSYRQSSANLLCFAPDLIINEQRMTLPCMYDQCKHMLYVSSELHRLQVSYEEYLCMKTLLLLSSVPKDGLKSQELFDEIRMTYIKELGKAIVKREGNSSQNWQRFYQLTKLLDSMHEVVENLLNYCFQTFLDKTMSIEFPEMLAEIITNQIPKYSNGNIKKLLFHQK

Assay [19] has the same target. Description: qHTS assay to identify small molecule antagonists of the glucocorticoid receptor (GR) signaling pathway (AID 720692; active means well fitted inhibition curve with a large enough effect in the signal ratio in the repeat runs, not every such curve was filed as active; the % refers to the signal ratio). A digest of the protocol:
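Quantitative HTS in antagonist format: HeLa cells expressing endogenous GR and a stably integrated GRE-bla reporter, stimulated with 5 nM dexamethasone (final) alongside test compounds for 18 h.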

Assay [20] in a line: qHTS assay for small molecule agonists of the p53 signaling pathway (AID 651631; calls by dose curve; further: nearly all actives have a fitted effect of over 15% in size). A digest of the protocol:
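Readout was fluorescence from the LiveBLAzer FRET substrate, applied for 2 h at room temperature after 16 h compound exposure at 37 °C. Cells were the p53RE-bla HCT-116 line, with beta-lactamase driven by p53 response elements.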

Molecules are shown by their SMILES. Unmarked numbers belong to inactive results. Inconclusive results are not listed. Calls of active or inactive are those of the source. Unless noted, the call rests on the fitted dose curve; in most records, active means well fitted curve in the direction sought with a large enough effect in the repeat runs; inconclusive means weak or mixed curves; inactive means no such curve, though single readings can be large; an effect the other way counts as inactive or inconclusive.
On the % scale 0 is the no-effect control and ±100 the full control effect.

On to `N#CCCNCCC#N`, for which the Potency entry in [1], in [2], in assay [3], in assay [4], in [5] and in assay [8] was “inactive” each time. The Potency entry in assay [12] and in assay [14] was “inactive” in each case. For the same molecule, the molecule was classed as inactive in assay [6], in [7], in assay [9], in assay [10], in assay [11] and in assay [13].

With `CCCCCC(CO)CCC` (stereo not drawn), the Potency result in [1], in assay [2], in assay [3], in [4], in [5] and in assay [8] was “inactive” throughout. Moreover, the Potency result in assay [16], in assay [12] and in assay [14] was “inactive” each time. The outcome in [6], in [7], in [9], in assay [15], in assay [17] and in assay [10] was inactive. Further, the result in assay [11] and in assay [13] was inactive.

In the case of `O=C(O)[C@@H]1[C@H]2C[C@H]3c4[nH]c5ccccc5c4CCN3C[C@@H]2CC[C@@H]1O`, the Potency entry in assay [1], in assay [2], in [3], in assay [4], in [18] and in [19] was “inactive” in each case. Also, in assay [5], the Potency is 11.4 µM (active). In assay [6], the fluorescence, relative to Rose Bengal is 0.127% [at 18.6 µM]. Besides, the fluorescence, % of fluorescein control was 0.513% [at 18.6 µM] in assay [7] and 0.287% [at 18.6 µM] in assay [13]. In addition, in assay [8], the fluorescence, % of triamterene was 4.22% [at 18.6 µM]. In addition, the fluorescence, % of fluorescent control in assay [9] is -0.335% [at 18.6 µM]; in assay [16], 4.98% [at 18.6 µM]; in [10] it was 0.0861% [at 18.6 µM]; in assay [12], 4.25% [at 18.6 µM]; in assay [14], 5.05% [at 18.6 µM]. Besides, the fluorescence, % of fluorescein in [15] is -0.047% [at 18.6 µM]. In addition, in [17], the activity change was -0.0263% [at 18.6 µM]. In addition, the fluorescence, % of Rose Bengal in assay [11] was -0.199% [at 18.6 µM].

On to `CCCCCCCCCCCCC(=O)O`, for which the Potency entry in assay [20], in assay [2], in [3], in assay [4], in [5] and in [8] was “inactive” each time. Further, the Potency entry in assay [16], in assay [12], in [14] and in assay [18] was “inactive” each time. For the same molecule, the molecule was called inactive in assay [7], in [9], in [15], in assay [17], in assay [10] and in assay [11]. For the same molecule, in assay [13], the molecule was called inactive.

In the case of `CC(O)C1CCCCC1` (stereo not drawn), the Potency result in assay [1], in assay [2], in assay [3], in assay [4], in assay [5] and in assay [8] was “inactive” throughout. Besides, the Potency result in assay [16], in [12] and in assay [18] was “inactive” each time. The result in assay [6], in assay [7], in assay [9], in assay [15], in [17] and in assay [10] was inactive. Besides, the molecule was called inactive in assay [11] and in assay [13].

In the case of `Oc1ccc(Cc2ccccc2)cc1`, the Potency entry in assay [1], in assay [2], in [3], in assay [4], in assay [8] and in [16] was “inactive” throughout. In addition, the Potency entry in [12], in assay [14] and in [18] was “inactive” in each case. In addition, the Potency in [5] is 14.2 µM (active). The molecule was called inactive in [6], in assay [7], in [9], in assay [15], in assay [10] and in [11]. Further, in assay [13], the result was inactive.

Consider `Cc1ccccn1`, for which the Potency entry in assay [20], in assay [2], in assay [3], in assay [4], in assay [5] and in assay [8] was “inactive” each time. Moreover, the Potency entry in assay [16], in assay [12], in assay [18] and in [19] was “inactive” throughout. Also, the molecule was called inactive in assay [6], in assay [7], in assay [15], in assay [17], in assay [10] and in assay [11]. The molecule was classed as inactive in assay [13].

These data come from PubChem BioAssay (Tox21).
